G9a inh – blocks human histone lysine methyltransferase G9a; G9a H3K9 monomethylation, AlphaScreen, 2 h; Potency, µM (top dose mostly 102 µM), inactives show at the top dose activity, negative = inhibition, most hits filed as inhibitors; 8.8% of 350,000 active; note: % is set by controls: 0 for no effect and ±100 for the full control effect; nearly all actives have a fitted effect of over 75% in size
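Using a bead-based AlphaScreen, monomethylated H3K9 product from 2 h room-temperature reactions (G9a 20 nM, peptide 500 nM, SAM 20 uM) was detected with 0.5 ug/mL rabbit anti-H3K9me1 antibody.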
Sfp PPTase inh – Sfp phosphopantetheinyl transferase inhibition | Q9F4F7 | Biochemical Sfp PPTase activity, qHTS | Potency, µM, inactives show largest response in the series, negative = inhibition, hits mostly inhibitors | 3.5% of 310,000 active | AID 1490;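 note: the enzyme is Sfp with the accession as filed and its product quenches rhodamine fluorescence; 0% = enzyme reaction without inhibitor and -100% = no enzyme wells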
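Step 1, compound plus 15 nM Sfp-PPTase, 15 min, room temperature. Step 2, add rhodamine-CoA (5 uM) and BHQ-2-YbbR (12.5 uM). Step 3, read 525/598 nm fluorescence at 0 and 30 min.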
ALOX12 inh – inhibitors of human 12S-lipoxygenase ALOX12 | P18054 | 1.1% of 580,000 active | Potency, µM (highest dose often 108 µM), inactives show at the top dose activity change, negative = inhibition, most hits filed as inhibitors | purified 12hLO, xylenol orange hydroperoxide absorbance; note: % is set by controls: 0 for no effect and ±100 for the full control effect
Target sequence (P18054 whole entry, looked up): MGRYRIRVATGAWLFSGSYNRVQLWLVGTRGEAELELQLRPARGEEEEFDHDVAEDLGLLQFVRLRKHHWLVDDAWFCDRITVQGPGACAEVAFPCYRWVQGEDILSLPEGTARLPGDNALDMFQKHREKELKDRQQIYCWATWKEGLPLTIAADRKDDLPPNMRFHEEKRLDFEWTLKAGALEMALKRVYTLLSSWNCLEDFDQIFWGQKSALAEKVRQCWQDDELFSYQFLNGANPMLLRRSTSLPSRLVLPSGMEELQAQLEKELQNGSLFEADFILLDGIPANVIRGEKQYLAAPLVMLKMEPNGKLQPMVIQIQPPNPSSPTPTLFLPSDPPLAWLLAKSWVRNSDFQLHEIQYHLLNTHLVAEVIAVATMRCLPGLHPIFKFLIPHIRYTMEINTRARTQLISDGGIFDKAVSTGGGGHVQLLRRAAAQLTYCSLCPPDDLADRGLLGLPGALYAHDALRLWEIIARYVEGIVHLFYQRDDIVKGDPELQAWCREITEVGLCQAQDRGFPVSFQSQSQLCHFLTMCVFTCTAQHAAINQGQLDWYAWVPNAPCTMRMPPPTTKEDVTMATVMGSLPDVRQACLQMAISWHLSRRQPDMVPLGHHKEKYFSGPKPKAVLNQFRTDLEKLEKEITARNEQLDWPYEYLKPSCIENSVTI
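Hydroperoxide product was detected by ferrous iron/xylenol orange as the 573 to 405 nm absorbance ratio. Arachidonic acid at 40 uM (final) was turned over for 30 min at room temperature by 150 nM human 12hLO, pH 7.0 Hepes buffer, after 15 min compound preincubation.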
GRP78 ERSR act – induces the endoplasmic reticulum stress response in human glioma cells. U87-MG GRP78 promoter luciferase reporter, 16 h. Potency, µM, for inactives: top-dose activation, most hits filed as activators. 0.02% of 420,000 active; note: series mostly up to about 76 µM; % of control where 0% means no effect; nearly all actives have a fitted effect of over 35% in size
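ERSR induction read as luciferase luminescence (Bright-Glo, 10 min at room temperature) in stably transfected human U87-MG glioma cells exposed to compounds for 16 h, using GRP78 as sensor.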
VDR inh – blocks the human vitamin D receptor; P11473; VDR-SRC2-3 peptide fluorescence polarization, 2 h; Potency, µM, without a hit: max response, negative = inhibition, hits mostly inhibitors; 0.93% of 400,000 active; AID 504847; note: % is set by controls: 0 for no effect and ±100 for the full control effect
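Reagent solutions, kept cold and dark, are dispensed first; compounds are then pinned in at 23 nl, plates briefly spun, and incubated 2 h at ambient temperature. Inhibition of VDR–SRC2-3 peptide binding is read by fluorescence polarization.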
* = called active by the depositor; ? = inconclusive; . = not tested or not shown; [ ] = another dose, or the depositor's remark. The entries come from a sample that favours hits as a whole. Calls come from the whole dose curve; as a rule, active = well fitted curve in the direction sought with a large enough effect; inconclusive = small, poorly fitted or top-dose-only effect, or another doubt; inactive = no such curve, though single readings can be large; an effect the other way counts as inactive or inconclusive. Potency is the fitted concentration of half-maximal effect.

SMILES	G9a inh	Sfp PPTase inh	ALOX12 inh	GRP78 ERSR act	VDR inh
CCc1nnc(NS(=O)(=O)c2ccc(NC(=O)/C=C/c3ccc(OC)cc3OC)cc2)s1	15%[59 µM]	6%	?	-2%	-1%
Fc1ccc(F)c(C2=NNC(=NCC3CCCO3)SC2)c1 (stereo not drawn)	?	45µM*	?	1%	-28%
Cc1ccc(CN(Cc2ccco2)C(=O)COc2ccc(C)c(C)c2)cc1	8%[59 µM]	.	?	1%	10%
CCCOC(=O)c1c(N)sc2c1CCC2	50µM*	50µM*	-5%	5%	-13%
Cc1ccc(S(=O)(=O)/N=C2/NC(=O)/C(=C\c3cc(Br)cc(Br)c3O)S2)cc1	32µM*	?	.	5%	50µM*
Nc1[nH]nc2ncc3cc4ccccc4nc3c12	35µM*	35µM*	-14%	0%	-1%
COc1ccc(/C=N/NC(=O)CNC(=O)COc2ccccc2)cc1	6%[59 µM]	3%	0%	-3%	-18%
COCCOC(=O)C1=C(C)N=C2SC=C(CC(=O)N3CCCC3)N2C1c1cccc(F)c1 (stereo not drawn)	.	.	47%	.	.
O=C(O)CCCC(=O)Nc1ccc(N2CCCC2)cc1	40µM*	10%	0%	-6%	2%
CN(CCNC(=O)c1cn(C)c2ccc(S(=O)(=O)N3CCCC3)cc2c1=O)CCc1ccccc1	2.2µM*	10%	9%	1%	18%
CC(=O)C1=C(O)C(=O)N(c2ccccn2)C1c1ccccc1[N+](=O)[O-] (stereo not drawn)	?	-22%	14µM*	0%	?
COc1cccc(C(=O)Nc2c3c(nc4c2CCC4)CCCC3)c1	-3%[59 µM]	11%	-17%	-1%	-12%
CC(/C=C1\SC(=S)N(NC(=O)c2cccc(O)c2)C1=O)=C\c1ccccc1	8.9µM*	?	-16%	-2%	-18%
O=C(Nc1nnc(-c2ccc(Cl)s2)o1)C1CC1	-49%	5%	-3%	-3%	-22%
COc1ccc(C(=O)NC(=S)NNC(=O)[C@H]2C[C@@H]2c2ccccc2)cc1OC	45µM*	-4%	?	-1%	-5%
COc1ccc(-c2[nH]c(-c3cc(OC)c4c(c3)OCO4)nc2-c2ccccc2)cc1	40µM*	26%	0%	-1%	-5%
CCCCNc1nc2c(c(=O)[nH]c(=O)n2C)n1Cc1ccccc1Cl	.	.	18%	.	.
CC(=O)C1=C(O)C(=O)N(c2ccccn2)C1c1cccc(F)c1 (stereo not drawn)	45µM*	-14%	?	3%	11%
Cn1ncc(CN2CCCC23CCN(c2ccc(C(F)(F)F)cn2)CC3)c1C1CC1	.	.	53%	.	.
CN(C)c1ccc(/C=C2\CCCc3c2nc2ccccc2c3C(=O)O)cc1	40µM*	-27%	-18%	3%	6%
COC(=O)c1ccc2c(=O)n(CCCCCC(=O)O)c(=S)[nH]c2c1	45µM*	-11%	-7%	-11%	0%
COc1cc(C(C[N+](=O)[O-])c2c(C)cc3ccccn23)ccc1O (stereo not drawn)	32µM*	?	?	-5%	-19%
COc1cc(/C=C2\CCCc3c2nc2ccccc2c3C(=O)O)cc([N+](=O)[O-])c1O	40µM*	12%	?	-5%	-24%
Cn1cccc1C(=O)N1CCC(N2C(=O)C3(CCCC3)C2c2ccccc2)CC1 (stereo not drawn)	.	.	-9%	.	.
CCOc1ccc(C(=O)Nc2cc(C)ccn2)cc1	?	4%	?	-12%	35µM*
SMILES	G9a inh	Sfp PPTase inh	ALOX12 inh	GRP78 ERSR act	VDR inh
COc1cc(C=NNc2ccccc2[N+](=O)[O-])cc(OC)c1OC	.	.	-10%	-3%	.
CCN(C(=O)C(C)N1C(=O)/C(=C/c2cccs2)SC1=S)C1CCS(=O)(=O)C1 (stereo not drawn)	45µM*	-3%	?	-6%	3%
Cc1cc(NN)nc(NS(=O)(=O)c2ccccc2)n1	32µM*	56µM*	?	-3%	1%
CC1c2ccccc2CN1CC1=NCCN1 (stereo not drawn)	?	-26%	188%	-4%	-5%
Cc1oncc1C(=O)NC(C)C	45µM*	25%	0%	-6%	0%
Cc1ccc2ccc(C(Nc3ccccc3)c3ccccc3)c(O)c2n1 (stereo not drawn)	.	.	-14%	.	.
O=C(COC(=O)c1nn(-c2ccccc2)c(=O)c2ccccc12)Nc1ccccc1Cl	.	.	2%	.	.
COc1ccc(-c2ocnc2C(=O)Nc2ccccc2C)cc1	.	.	-1%	.	.
COCCN1C(=S)N[C@@H](c2cccc(F)c2)C(C(=O)OC)=C1C	19%[12.7 µM]	11%	.	.	.

Source: PubChem (National Center for Advancing Translational Sciences (NCATS))
